VDR inh = blocks the human vitamin D receptor. VDR-SRC2-3 peptide fluorescence polarization, 2 h. Potency, µM, without a hit: max response, negative = inhibition, usual class: inhibitors. 400,000 tested, 0.93% active. AID 504847. P11473; note: % is set by controls: 0 for no effect and ±100 for the full control effect
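Fluorescence polarization assay of small-molecule disruption of VDR binding to coregulator peptide SRC2-3. Compounds and controls pin-transferred, then read after 2 h incubation at ambient room temperature.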
BAZ2B block = blocks human BAZ2B; Q9UIF8; AlphaScreen BAZ2B-H3K14Ac peptide displacement; Potency, µM (doses to about 114 µM), for the others: top-dose activity change, negative = inhibition, most hits filed as inhibitors; 360,000 tested, 4.4% active; note: % is set by controls: 0 for no effect and ±100 for the full control effect; nearly all actives have a fitted effect of over 60% in size
Target sequence (Q9UIF8 whole entry, looked up): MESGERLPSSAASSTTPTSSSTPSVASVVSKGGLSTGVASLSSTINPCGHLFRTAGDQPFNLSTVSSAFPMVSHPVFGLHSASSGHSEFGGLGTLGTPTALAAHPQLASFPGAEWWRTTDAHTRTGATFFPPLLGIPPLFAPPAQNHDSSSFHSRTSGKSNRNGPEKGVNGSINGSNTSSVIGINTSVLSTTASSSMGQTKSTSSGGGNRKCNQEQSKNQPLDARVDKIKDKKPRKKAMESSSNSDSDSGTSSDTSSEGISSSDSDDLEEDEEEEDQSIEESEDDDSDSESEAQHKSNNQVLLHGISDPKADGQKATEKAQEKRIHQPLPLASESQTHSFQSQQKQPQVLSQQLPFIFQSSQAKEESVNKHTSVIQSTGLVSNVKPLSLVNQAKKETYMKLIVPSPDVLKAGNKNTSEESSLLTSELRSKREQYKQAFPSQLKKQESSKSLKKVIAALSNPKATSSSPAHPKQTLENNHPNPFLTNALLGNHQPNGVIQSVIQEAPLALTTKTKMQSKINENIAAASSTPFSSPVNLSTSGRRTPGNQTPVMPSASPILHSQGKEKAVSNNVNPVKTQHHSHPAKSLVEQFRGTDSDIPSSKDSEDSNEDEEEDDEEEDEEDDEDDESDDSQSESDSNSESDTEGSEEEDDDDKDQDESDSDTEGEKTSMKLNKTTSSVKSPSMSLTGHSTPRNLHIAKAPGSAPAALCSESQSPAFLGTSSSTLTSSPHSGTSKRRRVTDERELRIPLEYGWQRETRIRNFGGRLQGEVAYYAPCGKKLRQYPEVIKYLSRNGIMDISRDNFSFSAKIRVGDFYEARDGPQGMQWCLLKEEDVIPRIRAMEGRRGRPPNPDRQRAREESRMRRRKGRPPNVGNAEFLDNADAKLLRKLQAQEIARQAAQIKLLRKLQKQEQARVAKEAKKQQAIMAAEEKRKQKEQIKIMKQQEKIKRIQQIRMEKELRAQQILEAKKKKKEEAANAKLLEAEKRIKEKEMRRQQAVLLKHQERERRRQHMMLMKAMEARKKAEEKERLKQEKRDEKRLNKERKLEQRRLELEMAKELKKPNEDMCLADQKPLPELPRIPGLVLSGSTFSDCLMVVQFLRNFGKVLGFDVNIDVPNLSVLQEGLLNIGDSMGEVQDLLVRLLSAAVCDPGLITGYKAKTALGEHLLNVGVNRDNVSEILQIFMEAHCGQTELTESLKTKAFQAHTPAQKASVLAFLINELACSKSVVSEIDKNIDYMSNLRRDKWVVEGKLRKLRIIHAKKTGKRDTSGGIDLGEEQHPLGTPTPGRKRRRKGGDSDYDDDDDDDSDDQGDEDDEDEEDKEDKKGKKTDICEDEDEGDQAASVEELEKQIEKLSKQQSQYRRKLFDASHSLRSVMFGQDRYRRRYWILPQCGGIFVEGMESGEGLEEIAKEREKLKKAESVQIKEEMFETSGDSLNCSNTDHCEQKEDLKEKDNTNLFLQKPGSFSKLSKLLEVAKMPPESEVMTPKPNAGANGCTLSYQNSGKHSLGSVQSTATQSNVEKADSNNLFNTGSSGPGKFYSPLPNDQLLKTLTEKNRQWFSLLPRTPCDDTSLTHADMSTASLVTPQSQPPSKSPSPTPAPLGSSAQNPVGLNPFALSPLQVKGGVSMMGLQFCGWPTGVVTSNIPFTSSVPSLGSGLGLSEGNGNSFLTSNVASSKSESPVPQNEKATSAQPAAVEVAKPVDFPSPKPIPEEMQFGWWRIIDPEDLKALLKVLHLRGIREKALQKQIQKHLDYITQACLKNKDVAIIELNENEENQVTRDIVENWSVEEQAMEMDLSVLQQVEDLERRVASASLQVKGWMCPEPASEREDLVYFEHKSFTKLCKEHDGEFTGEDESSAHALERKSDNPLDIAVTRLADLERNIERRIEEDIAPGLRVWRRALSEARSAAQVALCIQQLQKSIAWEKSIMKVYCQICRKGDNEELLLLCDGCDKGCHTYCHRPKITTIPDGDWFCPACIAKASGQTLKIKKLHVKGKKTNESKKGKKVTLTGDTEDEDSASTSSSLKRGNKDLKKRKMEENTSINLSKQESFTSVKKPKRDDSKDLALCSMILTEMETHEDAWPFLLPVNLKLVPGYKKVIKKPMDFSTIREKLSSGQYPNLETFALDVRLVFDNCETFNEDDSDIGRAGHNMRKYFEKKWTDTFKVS
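Protein-peptide AlphaScreen: BAZ2B 50 nM, b-H3K14Ac 50 nM, 1x PBS pH 7.4 + 0.01% Tween-20. Preincubation 30 min RT; cpd 30 min RT (top 110 uM); beads 20 min RT, light-protected.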
PLK1 PBD inh = inhibitors of human PLK1 polo-box domain binding; P53350; AID 720504; 360,000 tested, 2.8% active; Potency, µM, without a hit: max response, negative = inhibition, most hits filed as inhibitors; Plk1 PBD binding of FITC phosphopeptide, fluorescence polarization; note: series mostly up to about 57 µM; % is set by controls: 0 for no effect and ±100 for the full control effect; nearly all actives have a fitted effect of over 65% in size
HP1b binding inh = inhibitors of HP1-beta chromodomain binding to methylated histone tails. P83916. AlphaScreen HP1-beta / biotin-H3K9me3 peptide binding. Potency, µM (highest dose often 114 µM), for the others: at the highest dose activity change, negative = inhibition, actives largely listed as inhibitors. 390,000 tested, 0.56% active; note: nearly all actives have a fitted effect of over 70% in size
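AlphaScreen: HP1-beta (50 nM) preformed 30 min with biotin-H3(1-18)K9me3 peptide (50 nM) in PBS pH 7.4, 0.01% Tween-20. Compound added for 30 min at RT, then streptavidin donor/nickel chelate acceptor beads (10 ug/mL) for 30 min.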
JMJD2A Tudor = JMJD2A Tudor domain (human) inhibition; O75164; 390,000 tested, 4.4% active; AlphaScreen JMJD2A-Tudor / H3K4me3 peptide binding; Potency, µM (doses to about 114 µM), for inactives: at the top dose activity change, negative = inhibition, hits mostly inhibitors; note: % is set by controls: 0 for no effect and ±100 for the full control effect; nearly all actives have a fitted effect of over 50% in size
L3MBTL1 inh = inhibitors of human L3MBTL1; Q9Y468; Potency, µM (top dose mostly 57.1 µM), for the others: at the highest dose activity, negative = inhibition, usual class: inhibitors; 230,000 tested, 0.66% active; AlphaScreen L3MBTL1–H3K9me1 peptide binding; note: % is set by controls: 0 for no effect and ±100 for the full control effect; nearly all actives have a fitted effect of over 60% in size
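Read-out is AlphaScreen signal from streptavidin donor and nickel chelate acceptor beads (10 ug/mL final each) bridging L3MBTL1 (50 nM) and biotinylated K9-monomethylated H3(1-15) peptide (75 nM), after 30 min compound exposure at room temperature.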
An asterisk follows results filed as active; u = inconclusive; x = not tested or not shown; [ ] = dose if it differs, or a comment. Most compounds without a hit are left out; they make up all but 6.9% or so of the library. Calls come from the whole dose curve; as a rule, active = well fitted curve in the direction sought with a large enough effect; inconclusive = small, poorly fitted or top-dose-only effect, or another doubt; inactive = no such curve, though single readings can be large; an effect the other way counts as inactive or inconclusive. Potency is the fitted concentration of half-maximal effect.

SMILES	VDR inh	BAZ2B block	PLK1 PBD inh	HP1b binding inh	JMJD2A Tudor	L3MBTL1 inh
S=C(NCc1ccco1)N1CCN(c2cccc(Cl)c2)CC1	-7%	-30%	-22%	-23%	-24%	-12%
COCCCNC1=C(C#N)C(=O)NC(c2cccs2)S1 (stereo unspecified)	x	x	-26%	x	x	x
CCn1c(=O)c2c(O)cc(=O)oc2c2ccccc21	-7%	-3%	-9%	26%	u	1%
CN(C)S(=O)(=O)c1ccc(C(=O)Nc2nnc(-c3ccco3)o2)cc1	1%	79µM*	-15%	11%	89µM*	x
O=C(c1c(F)cccc1F)N(Cc1ccccn1)C1CC1	2%	79µM*	-28%	17%	-3%[11.4 µM]	x
CCN(Cc1ccccc1)C(=O)CN1C(=O)COc2ccc(S(=O)(=O)N3CCCCCC3)cc21	-17%	u	-6%	23%	-18%	x
CCn1cc(C(=O)O)c(=O)c2cc(OC)ccc21	-7%	u	5%	-7%	8.9µM*	2%
CCn1cc(C(=O)N2CC(C)CC(C)C2)c(=O)c2cc(S(=O)(=O)N(C)C)ccc21 (stereo unspecified)	-16%	0%	21µM*	-7%	-25%	12%
Cc1ccc(-n2nc(C)c(C(=O)NCCCN3CCN(c4ccc(F)cc4)CC3)c2-n2cccc2)cc1	3%	40µM*	x	-24%	45µM*	x
CCc1nc(-c2ccc(C)c(S(=O)(=O)N3CCN(c4ccc(C(C)=O)cc4)CC3)c2)no1	6%	-29%	x	3%	-8%	x
Cc1ccc(CN2CCSCC2)c(C)c1	-11%	u	1%	u	-100%	-6%
CC(NCC(O)COc1ccc2ccccc2c1)c1ccccc1 (stereo unspecified)	-1%	50µM*	-2%	45µM*	0.79µM*	x
O=C1NCC(Nc2ccc(Br)cc2)C(=O)N1 (stereo unspecified)	8%	x	-4%	22%	-13%	x
Cc1cc(C(=O)N/N=C/c2ccc(O)c(O)c2O)c(C)n1-c1ccccc1	-21%	56µM*	6.7µM*	u	56µM*	u
C#CCOCCOCCOCCNc1nc(N2CCN(C(=O)[C@H](CCCCN)n3cc(C(N)CO)nn3)CC2)nc(N2CCN(C(=O)[C@H](CCC(=O)O)n3cc(C(N)[C@H](C)CC)nn3)CC2)n1 (stereo partly specified)	x	40µM*	x	x	x	-18%
Cc1ccc(NC(=O)CSc2nc(-c3cccs3)nc3cc(=O)[nH]n23)cc1	-6%	79µM*	x	21%	-21%	x
c1ccc(-c2nc(N3CCOCC3)c3ccccc3n2)nc1	-6%	u	-8%	42%	-33%	x
Cn1c(=O)n(Cc2ccccc2Cl)c(=O)c2c1[nH]c(=S)n2C	-23%	u	17µM*	u	13µM*	x
O=C1CCCN2N=C(SCC(=O)Nc3ccc(OC(F)(F)F)cc3)SC2=N1	-4%	-1%	-5%	8%	-11%	x
COc1cccc(/C=N/NC(=O)C(C)n2nnc3ccccc32)c1 (stereo unspecified)	u	2%	19µM*	8%	45µM*	2%
COc1ccc(C(NC(C)=O)c2cc(Cl)c3cccnc3c2O)cc1OC (stereo unspecified)	9%	28µM*	-3%	30%	56µM*	-5%
Cc1cc2ccccc2n2c(SCC(=O)Nc3cccc(C(F)(F)F)c3)nnc12	-16%	0%	x	29%	-3%	x
O=C(O)c1ccc(Cl)c(S(=O)(=O)Nc2ccccc2C(=O)Nc2ccc(Cl)cc2)c1	11%	-9%	u	-25%	-15%	x
CCN(CC)C(=O)c1c[nH]c2ccc(S(=O)(=O)Nc3cc(C)cc(C)c3)cc2c1=O	-3%	7%	-16%	54%	u	-2%
COc1ccc2ccccc2c1CNC(C)c1ccccc1 (stereo unspecified)	12%	u	1%	-5%	79µM*	-9%[2.29 µM]
SMILES	VDR inh	BAZ2B block	PLK1 PBD inh	HP1b binding inh	JMJD2A Tudor	L3MBTL1 inh
O=C1c2ccccc2C(=O)c2c(O)ccc(O)c21	45µM*	x	x	x	x	x
O=C(CCNC(=O)C1CCN(S(=O)(=O)c2ccc(F)cc2)CC1)Nc1ccccc1	-6%	-5%	-16%	21%	-16%	x
CN(C)c1ccc(N=Cc2nc(-c3ccccc3)oc2OC(=O)c2ccccc2)cc1	-4%	3%	2%	37%	-7%	-3%
Cc1ccccc1-c1nc(CS(=O)CC(=O)NCCc2ccc(Cl)cc2)c(C)o1 (stereo unspecified)	-14%	-20%	19µM*	32%	14%	x
O=[S+]([O-])([O-])c1ccc2c(c1)cc([S+](=O)([O-])[O-])c1nn(-c3ccc(/C=C/c4ccc(-n5nc6c([S+](=O)([O-])[O-])cc7cc([S+](=O)([O-])[O-])ccc7c6n5)cc4[S+](=O)([O-])[O-])c([S+](=O)([O-])[O-])c3)nc12	2%	x	x	-22%	56µM*	x
CC(C)(C)c1ccc(-n2nc(C(N)=O)c(O)cc2=O)cc1	u	-39%	4.7µM*	4%	-20%[11.4 µM]	x
O=[N+]([O-])c1c(Nc2ccccc2)ccc2nonc12	24%	6%	6%	17%	-7%	-8%
O=C(CN(C(=O)c1csnn1)c1ccccc1)NCCc1ccccc1	-9%	-21%	6%	86%	3%	x
CCCc1[nH]n(-c2nc3ccccc3s2)c(=O)c1C=NCC(C)C	-9%	-10%	-4%	31%	u	x
CC(=O)Nc1cccc(Oc2nc(C)cc(C)c2C#N)c1	u	8%	24µM*	8%	u	-11%
COc1cccc(NC(=O)c2cnc(SC)nc2)c1	-4%	-2%	3%	57%	-6%	11%
O=S(=O)(Nc1ccc(-n2cnnn2)cc1)c1ccc(Cl)s1	4%	x	5%	20%	-6%	-10%
COc1cc(NC(=O)CN2C(=O)c3ccccc3Sc3ccc(C(=O)N4CCCC4)cc32)cc(OC)c1	11%	1%	x	28%	-22%	x
Cc1cc2c(s1)c1cnn(Cc3cccc(C(F)(F)F)c3)c(=O)c1n2C	x	x	x	x	-28%	x
O=c1cc(-c2ccc(C3CCCCC3)cc2)[nH][nH]1	-22%	-15%	24µM*	-36%	u	-13%
CCc1ccc(NC(=O)c2noc3c2CCC3)cc1	-10%	50µM*	-30%	-16%	56µM*	x
Cc1cc(C)c2c(=O)n(CC(=O)Nc3ccc(Br)c(C)c3)sc2n1	u	u	3µM*	u	2.5µM*	3%
COc1c2n(C)ccc3c-2n(c(=O)c1=O)c1ccccc31	u	12%	-1%	37%	-8%	3%
CC(C)(C)OC(=O)N1CCC(c2c(C(=O)Nc3ccc4c(c3)OCCO4)cnn2-c2ccc(F)cc2F)CC1	7%	-1%[57.1 µM]	x	-2%	-24%	x
O=C(Nc1ccccc1Cl)c1ccccc1	-7%	x	10%	21%	3%	x
O=[N+]([O-])c1cc(/C=N/O)ccc1Sc1ccccc1	14%	50µM*	-8%	-40%	56µM*	x
O=c1[nH][nH]c(C(F)(F)F)c1C=Nc1cccc(Cl)c1	0%	-4%	-2%	23%	-19%	3%

Compound activity: PubChem, National Center for Advancing Translational Sciences (NCATS)
